The target of the assay is PUM1 PUF domain R4-CNG (Homo sapiens, UniProt Q14671 828-1176, N971C;H972N;Q975G). Description: yeast three-hybrid, YBZ-1, SC-Leu-His + 0.5 mM 3-AT, 4 days. As to conditions: tags: N-Gal4 AD-HA kept; label: inside an RPR1-promoter hybrid RNA with tandem MS2 sites; ssRNA. In a few lines:
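Matching RNA elements and Pumilio-1 PUF domain libraries, randomized at the three base-contacting residues of every repeat, were co-expressed from a centromeric plasmid in strain YBZ-1 (LexA–MS2 coat fusion, HIS3 reporter). The repeat regions were PCR-amplified and Illumina-sequenced from cells grown four days on SC-Leu (input) or SC-Leu-His + 0.5 mM 3-AT (selection). The interaction score is the log change in variant frequency from input to selection. It is computed in log2, with a pseudocount of 1 for absent variants.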
Turning to “GGCUAGAACUAGUGGAUCCCCCGGCGCCCGGCGGCUCGAGCCCGGGUAAGUGUAAAUAGUCUGCAUGCCGCCGGGCGCCAUGCCUGCAGGUCGACUCUAGAAAACAUG”, the binding signal is 2.92 log2 enrichment (interaction score).
For “GGCUAGAACUAGUGGAUCCCCCGGCGCCCGGCGGCUCGAGCCCGGGUAAGUGUAUAUAGUCUGCAUGCCGCCGGGCGCCAUGCCUGCAGGUCGACUCUAGAAAACAUG”, the binding signal was 4.94 log2 enrichment (interaction score).
The value for “GGCUAGAACUAGUGGAUCCCCCGGCGCCCGGCGGCUCGAGCCCGGGUAAGUGUACAUAGUCUGCAUGCCGCCGGGCGCCAUGCCUGCAGGUCGACUCUAGAAAACAUG” was 2.39 log2 enrichment (interaction score).

For the origin of these results see paper PMC8384837, “Expanding the binding specificity for RNA recognition by a PUF domain”.
